Drawing on PubChem BioAssay (NCI), this text covers growth for 40 molecules.

Structures are written as SMILES. About 83,000 compounds went through this panel and 20% of them were active in at least one assay; those are over-represented in the sample as a whole.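 Single-concentration screen, 48 h exposure, 96-well plates. Endpoint: percent growth. Below 10 = active.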 A number with no mark means an inactive call. Active and inactive are the calls of the source.

The test system of the assay is MDA-MB-468 breast. Kind of assay: NCI-60 one-dose screen, 48 h (100 = growth as untreated, 0 = no growth, -100 = all killed). Conditions: 10 µM unless noted.
Turning to `COc1cc(C(=O)Nc2ccc(N(C)C)cc2)cc(OC)c1OC`, the growth was 80%.

For the molecule `C/C(Cc1ccc(Cl)cc1)=C(/c1ccc(Cl)cc1)c1ccc(OCCN2CCCC2)cc1`, the growth is 66.1%.

Consider `COc1ccc2c(c1)[nH]c(=O)c1c3cc(OC)ccc3cn21`, for which the growth is 5.66% (active).

Regarding `COc1cc2nc(-c3ccc(Cl)cc3)cc(OCCCN3CCCC3)c2cc1OC`, the growth was 43.5%.

`CN(C)CCC(=O)c1c[nH]c2ccccc12`: the growth is 106%.

Take `CN(C)c1ccc(/C=N\Nc2cc(=O)[nH]c3ccc(Cl)cc23)cc1`: the growth was 107%.

Turning to `O=C(O)CCCl`, the growth was 94.6%.

Consider `O=C1CCCCCCCCC(O)C(O)CCCC(c2cccs2)O1` (stereo not given), for which the growth was 95.5%.

With `CSc1cccc([N+](=O)[O-])c1`, the growth is 94.1%.

Turning to `CCCCCCCC/C=C\CCCCCCCCOc1ccccc1CC(=O)NCC[N+](C)(C)C`, the growth is 68.9%.

Take `COc1ccc(C(=NN=C(N)N)c2ccc(OC)cc2)cc1`: the growth is -17.7% (active).

In the case of `COc1ccc(OC)c(C2C(C#N)=C(N)Oc3cc(O)ccc32)c1` (stereo not given), the growth was 81.1%.

For `CCOC(=O)c1csc(NC(=O)CSc2nc3sc4c(c3c(=O)n2-c2ccc(Cl)cc2)CCCC4)n1`, the growth was 102%.

On to `CN1CCN(CC(=O)Nc2cccc(-n3cc(-c4ccncc4)c(-c4ccc(Cl)c(O)c4)n3)c2)CC1`, for which the growth was 10.7%.

As to `CCOC(=O)CCC(=O)P(=O)(O)O`, the growth was 114%.

`CCN1CCOC1C(C)C` (stereo not given): the growth was 109%.

With `Cc1cc(C=O)c(C)c2c1[nH]c1ccccc12`, the growth is 68.1%.

For `Cc1cc([N+](=O)[O-])ccc1NC(=O)c1ccc2c(c1)nc(-c1ccccc1)n2C1CCCCC1`, the growth is 100%.

`COc1ccc2c(c1)C(=O)c1c-2c(OCCN(C)C)nc2ccccc12`: the growth was 44.8%.

Regarding `N#CC1=C(N)Oc2c(sc3c(F)cccc23)C1c1ccc([N+](=O)[O-])cc1` (stereo not given), the growth is -41.6% (active).

In the case of `O=C1/C(=N\c2cc(=O)[nH]n2S(=O)(=O)c2ccccc2)Nc2ccccc21`, the growth is 106%.

On to `O=[N+]([O-])c1ccc(-c2nc(N(CCO)CCO)c3ccccc3n2)o1`, for which the growth is -73.5% (active).

As for `COc1ccc(NC(=O)c2ccoc2COc2ccccc2)cc1`, the growth was 116%.

For the molecule `COc1ccccc1NC(=O)N=Nc1c(O)[nH]c2ccccc12`, the growth is 86.1%.

Regarding `Cn1c2ccccc2c2c3[nH][nH]c(=O)c3c3c4ccccc4[nH]c3c21`, the growth is 49.5%.

Turning to `c1cc(OCCN2CCCC2)ccc1CNc1ccc2nc(CCC3CCCCC3)[nH]c2c1`, the growth is 43.6%.

On to `O=C(c1nc2ccccc2[nH]1)C1C(c2cccc([N+](=O)[O-])c2)C2CC3CCCCC3N2[C@@]12C(=O)Nc1cc(Cl)ccc12` (stereo not given in full), for which the growth is 1.53% (active).

Consider `O=C(OCc1ccc2c(Br)cc(Br)c(O)c2n1)N1CCN(C(=O)c2cc3ccccc3[nH]2)CC1`, for which the growth is 21.9%.

Turning to `CCN1C(=O)N(CC)C2C1NN=c1s/c(=C3\C(=O)Nc4ccccc43)c(=O)n12` (stereo not given), the growth is -20.9% (active).

For the molecule `COC(=O)[C@]12CC[C@@H](C)[C@H](C)[C@@H]1C1=CC[C@@H]3[C@@]4(C)C(C=O)=C[C@@](C)(COS(C)(=O)=O)[C@@H]4C(=O)C[C@@]3(C)[C@]1(C)CC2`, the growth is 38%.

As to `NC1=NC(c2ccccc2)C2=C(N1)/C(=C/c1ccccc1)CCC2` (stereo not given), the growth is 89.6%.

Turning to `CCCCC/C=N/Nc1nc(C)cc(=O)[nH]1`, the growth was 105%.

For the molecule `CC(C)C1CCCCC1O` (stereo not given), the growth is 107%.

`CCOC(=O)N/N=C/c1ccc(OC)c(OC)c1`: the growth was 97.6%.

Take `CC1=C(/C=C/C(C)=C/C=C(C(=O)O)\C(C)=C\C(=O)O)C(C)(C)CCC1`: the growth is 109%.

With `O=C1/C(=C\c2ccc(Cl)cc2)CN(C(=S)Nc2ccccc2)C/C1=C\c1ccc(Cl)cc1`, the growth was -64.4% (active).

For the molecule `NC(=O)c1cc(Cl)ccc1NC(=O)/C=C/c1ccccc1`, the growth is 30.7%.

Consider `CCCCCCCCCCCCCCCC(=O)OC[C@@]1(O)C[C@@]23CC[C@@H]4C(C)(C)[C@H](O)CC[C@@]4(C)[C@@H]2CC[C@H]1C3`, for which the growth was 112%.

With `O=[N+]([O-])c1ccc(N=Nc2c(O)c(N=Nc3cc([N+](=O)[O-])cc([N+](=O)[O-])c3O)cc(N=Nc3cc(S(=O)(=O)O)cc4cc(S(=O)(=O)O)cc(O)c34)c2O)cc1`, the growth is 100%.

Consider `CC1(C)CC[C@]2(c3nnc(-c4ccncc4)o3)CC[C@]3(C)C(=CC[C@@H]4[C@@]5(C)CCC(=O)C(C)(C)[C@@H]5CC[C@]43C)[C@@H]2C1`, for which the growth is 80%.
